CYP2C9 inhib: human CYP2C9 inhibition | P11712 | CYP2C9 Supersomes, luciferin-H conversion, luminescence | inhibition, % at 5 µM | hit rate 20% among 96,000 | AID 777;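 active means blocking of liver enzyme CYP2C9 beyond about 50% at 5 µM, limit read from the data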
Target sequence (P11712 whole entry, looked up): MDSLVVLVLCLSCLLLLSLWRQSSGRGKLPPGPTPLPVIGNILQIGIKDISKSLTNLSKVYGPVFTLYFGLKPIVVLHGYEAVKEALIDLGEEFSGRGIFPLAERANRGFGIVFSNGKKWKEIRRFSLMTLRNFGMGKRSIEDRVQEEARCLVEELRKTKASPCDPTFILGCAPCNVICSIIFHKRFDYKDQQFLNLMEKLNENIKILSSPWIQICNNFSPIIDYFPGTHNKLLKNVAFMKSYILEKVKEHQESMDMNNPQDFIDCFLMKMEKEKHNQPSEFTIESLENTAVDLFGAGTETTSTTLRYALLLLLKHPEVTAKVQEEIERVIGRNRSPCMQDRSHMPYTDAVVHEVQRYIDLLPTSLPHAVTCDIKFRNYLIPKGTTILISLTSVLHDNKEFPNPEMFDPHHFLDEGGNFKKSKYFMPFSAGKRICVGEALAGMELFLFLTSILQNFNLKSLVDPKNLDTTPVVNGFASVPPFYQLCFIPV
E-sel TNF inh: TNF alpha driven E-selectin expression inhibition | inhibition, % at 2 µM | HUVEC TNFa-induced E-selectin immunofluorescence, high content | hit rate 0.71% among 120,000;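 active means inhibition above the batch mean plus 3 SD, and confirmed as a hit on visual image review, cut at about 43% in these data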;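 further: 0% = TNF-stimulated DMSO wells and 100% = unstimulated control wells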
CYP2C19 activ: activators of human cytochrome P450 2C19; activation factor at 5 µM; 96,000 tested, under 10 active; AID 1025; recombinant CYP2C19, luciferin-H EGE luminescence; stronger effect = higher value; 0 = fully inhibited enzyme, 1 = untreated enzyme;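 active means activation factor of at least 2 at 5 µM in the primary screen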;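 further: 0 = wells with 2.5 mM tranylcypromine and 1 = vehicle-only wells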
CYP2C19 inhib: inhibitors of human CYP2C19 | AID 778 | CYP2C19 Supersomes, luciferin-H EGE luminescence, 30 min | inhibition, % at 5 µM | P33261 | hit rate 21% among 96,000;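 active means CYP2C19 inhibition above a set limit at 5 µM in the primary screen, cut at about 50% in these data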;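 further: plate controls were negative control wells for no effect and 2.5 mM tranylcypromine positive control for full effect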
cytoskel mod: cytoskeleton assembly modification. HUVEC TNFa F-actin phalloidin imaging, high content. inhibition, % at 2 µM. hit rate 0.18% among 91,000;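 active means inhibition above the batch mean plus 3 SD and confirmed as a hit by visual image inspection, cut at about 30% in these data, passing the limit was not always enough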
CYP2C9 act: CYP2C9 (human) activation. P11712. recombinant CYP2C9, luciferin-H conversion, luminescence; stronger effect = higher value; factor 1 = untreated enzyme, 0 = blocked. activation factor at 5 µM. hit rate 1.4% among 96,000. AID 1024;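 active means activation factor of 2 or more for CYP2C9 at a 5 µM dose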;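 further: 0 = sulfaphenazole-blocked wells and 1 = vehicle-only wells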
* marks the source's active call; other numbers are inactive results; · = not tested or not shown. Hits are enriched below; roughly 22% of the tested compounds scored in any of these assays.

SMILES	CYP2C9 inhib	E-sel TNF inh	CYP2C19 activ	CYP2C19 inhib	cytoskel mod	CYP2C9 act
CC1Cc2nc(SCC(=O)c3ccccc3)n(Cc3ccccc3)c(=O)c2S1 (stereo not drawn)	97.3*	-4.5	0.5	47.1	-3.7	0
O=C(OCc1nnc(-c2ccccc2)o1)c1ccc(S(=O)(=O)NCc2ccco2)cc1	69.7*	-28.0	0.9	8.3	5.6	0.3
CCOC(=O)N1CCN(C(=O)c2cccc(OC)c2O)CC1	4.1	8.8	0.4	57.3*	9.0	1
O=C(c1ccc(Br)o1)N1CCN=C1SCc1cccnc1	64.2*	13.4	0.1	89.0*	0.9	0.4
Cc1cc(C(=O)CSc2nnnn2C)c(C)n1CCc1ccc(Cl)cc1	8.9	·	0.8	22.4	-5.6	0.9
OC(CNCCc1ccccc1)c1ccccc1 (stereo not drawn)	-0.5	0.1	0.3	66.9*	-29.9	1
O=C(CN1CCN(S(=O)(=O)c2ccc(Cl)cc2)CC1)Nc1ccc2c(c1)CCC2	·	8.8	·	·	·	·
CC12CC(NC(=O)N1c1ccc(C(=O)N3CCN(c4ccccn4)CC3)cc1)c1ccccc1O2 (stereo not drawn)	6.3	0.4	0.9	7.6	13.7	0.9
Cc1cc(C(=O)CSc2nnnn2C)c(C)n1-c1ccc2c(c1)OCCO2	60.5*	·	0.5	51.6*	-6.6	0.4
COC(=O)Nc1ccc(S(=O)(=O)N2CCCCC2C(=O)NCc2ccco2)cc1 (stereo not drawn)	0.1	·	0.6	41.7	0.8	1
COc1ccc(NC(=O)C2(N(CC(C)C)C(=O)Cn3nnnc3N)CCCCC2)cc1	4.1	27.8	1	-0.2	·	1
CC(=O)c1cc(OC(=O)N2CCOCC2)ccc1OC(=O)N1CCOCC1	-0.4	-31.7	1	1.0	·	1
COCCNS(=O)(=O)c1ccc(OCC(=O)OC)c(Cl)c1	5.3	-2.1	0.9	6.6	-3.6	0.9
Cc1cc(C)n2nc(SCC(=O)N(C)Cc3ccccc3)nc2n1	-22.1	-15.1	1.1	-5.8	22.0	1.2
CC(=O)c1ccc(OC(=O)N(c2ccccc2)c2ccccc2)cc1	69.8*	5.9	0.4	55.6*	-10.0	0.3
O=C(Cn1c(=O)oc2cc(S(=O)(=O)NCc3ccccc3)ccc21)NCc1ccco1	61.1*	8.1	1	1.6	-1.3	0.4
Cc1ncoc1C(=O)Nc1cccc(Cl)c1C	9.2	-12.2	0.9	7.2	-8.2	0.9
O=C(CN(CC1CCCO1)C(=O)CCC(=O)Nc1nccs1)NCc1ccc2c(c1)OCO2 (stereo not drawn)	-2.7	100.0*	0.8	24.4	-4.7	1
COC(=O)C1=C(C(C)=O)C(c2ccc(C(=O)OC)cc2)n2nnnc2N1 (stereo not drawn)	82.6*	-6.9	0.9	11.7	-5.3	0.2
CCS(=O)(=O)N1CCCC(C(=O)NCCN2CCC(Cc3ccccc3)CC2)C1 (stereo not drawn)	1.7	·	1	4.6	20.1	1
O=C(OCc1nnc(-c2ccccc2)o1)c1ccc2c(c1)OCCO2	57.9*	·	0.6	39.2	-28.8	0.4
Cn1c2ccccc2c2cc(C(=O)N3CCOCC3)sc21	-148.5	25.6	0.8	23.8	-21.1	2.5*
O=C(NCc1ccc(N2CCCC2=O)cc1)c1cn(CCc2ccccc2)nn1	3.9	-29.7	0.9	10.6	·	1
Cc1noc(C)c1COc1ncnc2ccccc12	·	-12.5	·	·	·	·
COc1ccc(/C=N/OC/C(O)=C(\C#N)c2nc3ccccc3[nH]2)cc1	-0.4	-19.3	1	1.5	-0.7	1
SMILES	CYP2C9 inhib	E-sel TNF inh	CYP2C19 activ	CYP2C19 inhib	cytoskel mod	CYP2C9 act
Cc1cccc(CN2C(=O)N/C(=C/c3ccc(C)s3)C2=O)c1	-47.8	-20.9	0.7	29.2	-0.5	1.5
O=C(COC(=O)/C(=C/c1cccs1)c1cccs1)NC(c1ccccc1)c1ccccc1	·	-6.8	·	·	·	·
Nc1ncc(-c2nnnn2-c2ccc(Cl)cc2)c(-c2ccc(Cl)cc2)n1	13.9	-33.5	0.8	22.6	-41.5	0.9
O=C(CC1Oc2ccccc2NC1=O)NCc1ccc(Cl)cc1 (stereo not drawn)	-44.2	-7.9	0.9	9.9	17.1	1.4
CCOC(=O)C[n+]1c(C)csc1C	·	-3.2	·	·	·	·
CC1CC(C)(C)NC(=S)N1CC(=O)N(C)Cc1ccccc1 (stereo not drawn)	·	26.6	·	·	·	·
CCOc1cccc2cc(-c3nnc(NCc4ccco4)s3)c(=O)oc12	-189.8	1.7	0.9	10.1	-4.9	2.9*
COc1ccc(Cn2c(SCc3cc(C)ccc3C)nc3cc(OC)c(OC)cc3c2=N)cc1	56.4*	24.4	0.6	36.8	-41.1	0.4
Cc1cccc2[nH]c3c(N4CCC5(CC4)OCCO5)ncnc3c12	17.4	26.1	0.5	50.8*	-35.1	0.8
CCC(=O)Nc1cc(C(=O)OC(C(=O)c2ccc(C)c(C)c2)c2ccccc2)ccc1C (stereo not drawn)	57.6*	-2.1	0.6	39.5	13.3	0.4
CNCC(O)COc1ccccc1 (stereo not drawn)	6.1	3.1	1	4.7	7.9	0.9
CCc1ccc(OCC(=O)NC(=S)Nc2ccc(S(=O)(=O)NC3CCCCC3)cc2)cc1	74.1*	4.8	0.9	6.2	-15.6	0.3
COc1ccc(N2CCN(Cc3nc(N)nc(Nc4ccccc4OC)n3)CC2)cc1	17.9	-5.0	0.8	18.0	8.6	0.8
CNC(=O)CSc1nnc(-c2ccco2)n1-c1ccc(C)cc1	·	-28.6	·	·	5.8	·
N/C(=N\c1nc2c(c(=O)[nH]1)CCCC2)Nc1ccccc1	-3.8	·	1.1	-12.2	·	1
COc1ccc2c(c1)c1ncn(CCc3ccccc3)c(=O)c1n2C	92.1*	4.1	0.4	58.5*	-20.3	0.1
O=C(CSc1nc2c(cnn2-c2ccc(F)cc2)c(=O)[nH]1)N1CCCc2ccccc21	28.2	·	1	-1.8	-24.1	0.7
O=S(=O)(c1ccc(Br)s1)N1CCC(Cc2ccccc2)CC1	55.6*	2.3	0.9	11.5	4.6	0.4
CN1CCN(C(=S)c2ccc(-c3cccc(Cl)c3Cl)o2)CC1	·	6.8	·	·	·	·
CCCCNC(=O)c1onc(CSc2ccccc2C)c1C(=O)O	58.9*	9.7	1	0.5	-4.5	0.4
CCCCN1c2cc(C)c(O)cc2C(C(=O)OCC)C1C (stereo not drawn)	49.6	-21.2	0.4	59.3*	23.4	0.5
CCN(C(=O)c1coc(=O)c(Br)c1)c1ccc2c(c1)OCO2	61.6*	·	0.4	58.8*	-15.9	0.4
COc1ccc(OC)c(-c2cc(C(=O)Nc3cc(C)on3)no2)c1	-90.1	·	1.1	-11.9	-12.2	1.9
COC(=O)C1=NN(C(=O)c2ccc(Cl)cc2)C(O)(c2ccccc2)C1 (stereo not drawn)	27.2	27.1	0.7	28.7	2.0	0.7
CC1=C(C(=O)N2CCCC(C(=O)c3cccc(C(F)(F)F)c3)C2)OCCO1 (stereo not drawn)	·	-17.1	·	·	·	·
CCCCc1ccc(NC(=S)Nc2ccc(Nc3ccc(OC)cc3)cc2)cc1	·	10.4	·	·	·	·
CCC(CC)NC(=O)COC(=O)c1cc(Br)ccc1Cl	·	-2.1	·	·	·	·

High-throughput results: PubChem BioAssay, several laboratories
